# Most compounds without a hit are left out; they make up all but 8% or so of the library.
# HT1080 IDH1KD tx: qHTS for induction of synthetic lethality in tumor cells producing 2HG: qHTS for the HT-1080-IDH1KD cell line. HT-1080 IDH1 knockdown viability, ATP luminescence, 48 h. 2% of 360,000 active. Potency, µM (series often up to 46.1 µM), for the others: at the top dose activity, negative = toxicity, hits mostly cytotoxic. AID 686971, 2013;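 further: 0% = DMSO wells and -100% = cell-free medium wells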
#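 Using the IDH1-knockdown HT-1080 line run in the same batch and compound series as the NT line, viability after 48 h at 37 °C was determined by CellTiter-Glo luminescence and expressed as % activity.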
# KB-3-1 cytotox: qHTS assay for MDR1-selective chemotherapeutics: Primary screen using the parental adenocarcinoma cell KB-3-1. KB-3-1 viability, CellTiter-Glo ATP luminescence, 72 h. Potency, µM (series often up to 46.1 µM), most hits filed as cytotoxic. 1.4% of 400,000 active. AID 1347075, 2019; further: on the % scale 0 is the no-effect control and ±100 the full control effect; nearly all actives have a fitted effect of over 60% in size
#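 KB-3-1 parental drug-naive adenocarcinoma cells in DMEM/10% FBS, incubated 72 h at 37 C with pin-transferred compounds across a concentration series. Viability by CellTiter-Glo luminescence; concentration-response curves fitted after normalization.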
# HT1080-NT tox: qHTS for induction of synthetic lethality in tumor cells producing 2HG: qHTS for the HT-1080-NT fibrosarcoma cell line; HT-1080-NT fibrosarcoma viability, CellTiter-Glo ATP luminescence, 48 h; Potency, µM (series often up to 46.1 µM), inactives show top-dose activity, negative = less viability, most hits filed as cytotoxic; 1.6% of 360,000 active; AID 686970, 2013;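 further: NT is the 2HG producing partner of a matched IDH1 knockdown line; 0% = DMSO-treated cells and -100% = media-only wells without cells; nearly all actives have a fitted effect of over 55% in size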
#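 Viability by CellTiter-Glo luminescence after 48 h compound exposure at 37C of HT-1080-NT cells (750/well, RPMI, 5% FBS). % activity scaled between DMSO wells and medium-only wells, then curve-fitted and categorized by curve class.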
# MCF10A rereplic: A quantitative high throughput screen for small molecules that induce DNA re-replication in MCF 10a normal breast cells | MCF 10A DNA re-replication, Hoechst nuclear intensity, 48 h | Potency, µM (top dose mostly 46.1 µM), without a hit: at the top dose activity, positive = re-replication, actives largely listed as activators | 2.9% of 350,000 active | AID 624296, 2012; further: % of control where 0% means no effect; nearly all actives have a fitted effect of over 50% in size
# KB-V1 cytotox: qHTS assay for MDR1-selective chemotherapeutics: Primary screen using the drug-selected MDR subline cells KB-V1 | KB-V1 MDR cells viability, CellTiter-Glo, 72 h | Potency, µM (series often up to 46.1 µM), hits mostly cytotoxic | 3.4% of 400,000 active | AID 1347076, 2019; further: on the % scale 0 is the no-effect control and ±100 the full control effect; nearly all actives have a fitted effect of over 60% in size
#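 Drug-selected KB-V1 cells, grown in DMEM lacking phenol red with 10% FBS, receive compound titrations; after three days at 37 degrees C, surviving cell ATP is quantified by CellTiter-Glo luminescence and responses normalized and curve-fitted.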
# SW480 rerep: A quantitative high throughput screen for small molecules that induce DNA re-replication in SW480 colon adenocarcinoma cells | SW480 DNA re-replication, Hoechst DNA content imaging, 48 h | 1.8% of 340,000 active | Potency, µM (highest dose often 46.1 µM), without a hit: at the top dose re-replication activation, hits mostly activators; further: % of control where 0% means no effect; nearly all actives have a fitted effect of over 55% in size
#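 Cells (250 per well) received 23 nL compound or DMSO by pin tool and were kept 48 hr at 37 C, 5% CO2. Nuclei were then stained with Hoechst for 40 min and scanned for DNA content.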
# * marks the source's active call; other numbers are inactive results; i = inactive; ? = inconclusive; / = no result given; ! = not confirmed by another sample; [ ] = dose if it differs, or a comment. The call rests on the fitted dose curve; in most records, active means well fitted curve in the direction sought with a large enough effect; inconclusive means small, poorly fitted or top-dose-only effect, or another doubt; inactive means no such curve, though single readings can be large; an effect the other way counts as inactive or inconclusive. Potency means the concentration at half of the fitted maximal effect.
SMILES,HT1080 IDH1KD tx,KB-3-1 cytotox,HT1080-NT tox,MCF10A rereplic,KB-V1 cytotox,SW480 rerep
CSc1ccc(C2c3c(-c4ccccc4O)n[nH]c3C(=O)N2Cc2ccncc2)cc1 (stereo not given),/,13µM*,/,/,i,/
CCCn1c(SCC(=O)Nc2nnc(C(C)C)s2)nc2c1c(=O)n(C)c(=O)n2C,8%,13µM*,19%,3%,?,-11%
CCOc1cc(C)c(C(C)C)cc1S(=O)(=O)n1cnc(C)c1,12µM*,?,?,9.2µM*,?,?
Cc1ccc(-c2cc(NC(=O)C(C)Oc3ccccc3F)on2)cc1 (stereo not given),/,i,/,/,i,/
COc1ccccc1CNC(=O)c1ccccc1C(=O)NC(C)(C)C(=O)NCc1ccccc1OC,-6%,i,-2%,2%,i,-15%
CC1(O)CC(c2ccc(Cl)cc2)=NN1C(=O)c1ccc([N+](=O)[O-])cc1 (stereo not given),16µM*,?,10µM*,?,?,?
c1ccc(-c2c(-c3ccccc3)n(Cc3ccco3)c3ncnc(NCCCn4ccnc4)c23)cc1,18µM*,?,18µM*,?,?,26%
CCN(CC)C(=O)[C@H]1CC(CC(=O)NCC23CC4CC(CC(C4)C2)C3)C(=O)N2CCc3c([nH]c4ccccc34)[C@]12C (stereo not given in full),7%,i,11%,?,i,23µM*
COc1ccc([N+](=O)[O-])cc1CN1CCN(c2ncc(Cc3ccccc3)cn2)CC1,?,?,?,/,7.3µM*,/
Cc1ccccc1CN1CCCC(C(=O)Nc2ccc(-c3ccn[nH]3)cc2)C1 (stereo not given),?,?,-10%,?,12µM*,?
CC(=O)c1cccc(NC(=O)CC(c2ccc(C)cc2)N2Cc3ccccc3C2=O)c1 (stereo not given),/,i,/,/,?,/
Cc1cc(-c2nc3ncccc3o2)ccc1NC(=O)c1ccc(Cl)cc1,/,i,/,/,i,/
CCC1(c2ccccc2)NC(=O)N(CC(=O)N2CCc3ccccc32)C1=O (stereo not given),0%,i,-1%,3%,12µM*,18%
COc1ccc(-c2noc(Cn3cc(S(=O)(=O)N4CCCC4)ccc3=O)n2)cc1,3%,i,1%,-2%,5.8µM*,-1%
CCOc1ccc(OCC)c(NC(=O)CN(C)S(=O)(=O)c2ccc3[nH]c(=O)oc3c2)c1,/,i,/,/,i,/
Cc1nn(CC(=O)Nc2ccc3c(c2)nc(CCN2CCCCC2)n3C)c(=O)c2ccccc12,2.8µM*,i,?,16µM*,i,?
COc1ccc2nc(NC(=O)c3ccc([N+](=O)[O-])o3)sc2c1,18µM*,18µM*,?,4.6µM*,?,7.3µM*
CCc1sc(NC(C)=O)nc1-c1ccccc1,7%,i,18%,0%,i,-3%
CN(Cc1cccs1)c1ncnc2ccc(-c3ccc4cn(C)nc4c3)cc12,/,?,/,/,i,/
O=C(c1ccccn1)N(Cc1ccco1)C1(C(=O)NC2CCCCC2)CCCCC1,1%,i,1%,7%,9.2µM*,5%
COc1cc(OC)c2c(C)cc(=O)oc2c1,0%[9.24 µM],?,0%,17%,i,-16%
Cc1nc(Nc2ccccc2O)c2oc3ccccc3c2n1,0%,i,4%,0%,i,0%
Cc1ccc(C)c(N/C(N)=N/c2nc(C)cc(C)n2)c1,-11%,i,5%,10%,16µM*,4%
Cc1ccc(OCC(=O)N/N=C/c2cn(C)c3ccccc23)cc1,0%,i,3%,?,i,-21%
Cn1cccc1/C=N/NC(=O)c1cc(-c2cccs2)nc2ccccc12,?,7.3µM*,?,5.8µM*,6.5µM*,15µM*
SMILES,HT1080 IDH1KD tx,KB-3-1 cytotox,HT1080-NT tox,MCF10A rereplic,KB-V1 cytotox,SW480 rerep
COc1ccccc1NC(=O)C1=C(C)Nc2nc3ccccc3n2C1c1ccccc1Cl (stereo not given),/,i,/,/,?,/
Cc1ccc(C2=NOC(=O)/C2=C\C=C\c2ccccc2)cc1,13µM*,?,9.2µM*,5.2µM*,?,?
COc1ccc(Cn2ccc3nc(C)c(C(=O)N4CCN(c5ccccc5OC)CC4)cc3c2=O)cc1,/,?,/,/,i,/
Cc1ccc(OCC(O)CNCc2ccccc2)cc1C (stereo not given),-12%,i,-3%,15%,i,19%
COc1ccc(CCNC(=O)c2cc(C(=O)c3cc(Cl)ccc3O)cn(CCc3ccc(OC)cc3)c2=O)cc1,0%,i,-11%,-51%,2.6µM*,?
C1CCC(C(CC2CCCCN2)C2CCCCC2)CC1 (stereo not given),16µM*,?,12µM*,?,18µM*!,/
NC(=O)C1CCN(c2nnc(-c3ccc(Br)cc3)s2)CC1,/,i,/,/,i,/
COc1ccc(-c2nn(-c3ccccc3)cc2/C=C/C(=O)OCC(=O)Nc2ccc(C#N)cc2)cc1,20%,i,3%,21%,9.2µM*,-2%
COc1ccccc1OCCCn1cc(C#N)c2ccccc21,0%,12µM*,0%,10%,5.2µM*,-2%
O=C(COC(=O)c1c2c(nc3ccccc13)CCCC2)Nc1ccc2c(c1)OCO2,?,?,?,29%,?,1%
O=C(Nc1nc2ccccc2[nH]1)c1cccc(F)c1,?,i,-28%,?,i,21µM*
NS(=O)(=O)c1ccc(CCNC(=O)Cn2c(-c3cccs3)cc3ccccc32)cc1,/,i,/,/,i,/
COc1ccccc1N1CCN(c2nc3c(C)cccn3c(=O)c2C=O)CC1,?,i,-15%,9%,23µM*,-3%
COc1ccc(Cn2c(=O)c3cccnc3n(CC(=O)Nc3c(C)cc(C)cc3C)c2=O)cc1,/,i,/,/,i,/
C=C1CC(C(=O)N/N=C/c2ccc(O)cc2)C1,16%,i,16%,-4%,i,16µM*
Cn1c(=O)c2c(nc(NCCc3ccccc3)n2CC(=O)NCCc2ccccc2)n(C)c1=O,18%,i,22%,?,i,-9%
Cc1ccc(NC(=O)CN2C(=O)CCn3nc(-c4cccn4C)cc32)c(Cl)c1,/,i,/,/,i,/
COC(=O)[C@@]12C[C@@H](CC(=O)NCC3CCCCC3)C(=O)N(Cc3ccc4c(c3)OCO4)C1=CCC(C)(C)C2,?,?,?,/,21µM*,/

# Source: PubChem BioAssay
